Records with an inconclusive call do not appear. Active and inactive are the calls of the source. The call rests on the fitted dose curve; in most records, active means well fitted curve in the direction sought with a large enough effect; inconclusive means small, poorly fitted or top-dose-only effect, or another doubt; inactive means no such curve, though single readings can be large; an effect the other way counts as inactive or inconclusive.
tested on: not listed separately; assay: Primary qHTS for inhibitors of La Crosse Virus (LACV) - induced cell death in SH-SY5Y cells (AID 1508616); details: SH-SY5Y LACV cytopathicity rescue, ATP luminescence, 6 d; series mostly up to 4.29 µM; activity change: at the top concentration;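 further: top concentration of the series differs between compounds; 0% = infected DMSO wells and 100% = uninfected DMSO wells; higher means more rescue of cells from virus-induced death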
How it was run: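 Cytopathicity rescue screen: compounds pinned onto SH-SY5Y cells, which are then infected with LACV (MOI 0.01) and held 6 days at 37C. Percent activity is scaled between infected DMSO control and uninfected DMSO control.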

Structure (SMILES) | activity change
CN(C)CCN(Cc1ccc(Cl)cc1)c1ccccn1 | -3.35% (inactive)
COc1ccc(-c2nc3ccc(C4=NNC(=O)CC4C)cc3[nH]2)cc1 (stereo not drawn) | 44.1% (inactive)
O[C@@H](COc1cccc2ncccc12)CN1CCN(C2c3ccccc3[C@@H]3[C@H](c4ccccc42)C3(F)F)CC1 (stereo partly drawn) | 41.8% (inactive)
C[C@@H]1C[C@H]2[C@@H]3CCC4=CC(=O)C=C[C@]4(C)[C@@]3(F)[C@@H](O)C[C@]2(C)[C@@]1(O)C(=O)CO | 27.7% (inactive)
O=C(Nc1cccc2c(=O)cc(-c3nn[nH]n3)oc12)c1ccc(OCCCCc2ccccc2)cc1 | 12.4% (inactive)
COc1ccnc(CS(=O)c2nc3ccc(OC(F)F)cc3[nH]2)c1OC (stereo not drawn) | -4.2% (inactive)
OC[C@H]1O[C@@H](OCCc2ccc(O)cc2)[C@H](O)[C@@H](O)[C@H]1O | -7.65% (inactive)
CCCCC[C@H](O)C=C[C@H]1[C@H](O)CC(=O)[C@H]1CC=CCCCC(=O)O | 37.9% (inactive)
O=C(CCCN1CCN(c2ccc(F)cc2)CC1)NC1c2ccccc2CSc2ccccc21 (stereo not drawn) | 26.8% (inactive)

target: Calcium and integrin-binding protein 1 (Homo sapiens) (UniProt Q99828); assay: Confirmatory qHTS for Identification of Calcium Integrin Binding Protein 1 (CIB1) Competitor (AID 1508617); details: CIB1 binding competition assay, biochemical qHTS; series mostly up to 114 µM; activity change, negative = inhibition: at the top concentration; further: nearly all actives have a fitted effect of over 65% in size; further: potency means the concentration at half of the fitted maximal effect; on activity change, negative = inhibition: on the % scale 0 is the no-effect control and ±100 the full control effect
How it was run: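 Fluorescence polarization competition: CIB1-GST (1 uM final) in 5 mM HEPES pH 7.4, 125 mM NaCl, 5 mM CaCl2, 0.01% Tween20 preincubated 15 min RT with compound (up to 114 uM), then FITC-alphaIIb peptide (100 nM) added, 15 min RT.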

Chain of Calcium and integrin-binding protein 1 (Homo sapiens) (Q99828 whole entry, looked up): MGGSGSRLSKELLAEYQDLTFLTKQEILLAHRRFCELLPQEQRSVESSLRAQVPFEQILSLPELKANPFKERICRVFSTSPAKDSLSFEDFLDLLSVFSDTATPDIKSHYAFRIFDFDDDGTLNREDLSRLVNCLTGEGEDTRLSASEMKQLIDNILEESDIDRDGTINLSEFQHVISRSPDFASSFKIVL

Structure (SMILES) | activity change, negative = inhibition | Potency
CN(C)CCCNC(=O)c1ccc(-c2cc(O)c3ncccc3c2)cc1 | 10.5% (inactive) | –
C[C@H]1COC2=C1C(=O)C(=O)c1c2ccc2c1CCCC2(C)C | 8.68% (inactive) | –
CO[C@@H]1C(N(C)C(=O)c2ccccc2)C[C@H]2O[C@]1(C)n1c3ccccc3c3c4c(c5c6ccccc6n2c5c31)C(=O)NC4=O (stereo partly drawn) | – | 15.8 µM (active)
Cc1nc(C(=O)NCC(=O)O)c(O)c2ccc(Oc3ccccc3)cc12 | 1.6% (inactive) | –

target: Calcium and integrin-binding protein 1 (Homo sapiens) (UniProt Q99828); assay: Primary qHTS for Identification of Calcium Integrin Binding Protein 1 (CIB1) Competitor (AID 1508620); details: CIB1-GST / FITC-alphaIIb peptide fluorescence polarization; series mostly up to 57.7 µM; activity change, negative = inhibition: at the top concentration;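 further: GST tagged CIB1 binding a fluorescein labelled alphaIIb integrin peptide tracer; top concentration of the series differs between compounds; on the % scale 0 is the no-effect control and ±100 the full control effect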
How it was run: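 Fluorescence polarization competition: GST-tagged CIB1 (1 uM final) preincubated with compound 15 min at room temperature, then FITC-labelled alphaIIb peptide (100 nM final) added. After 15 min at room temperature, polarization read at Ex 480/Em 540.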

Structure (SMILES) | activity change, negative = inhibition | Potency
CON(C)C(=O)N1N=C(c2cc(F)ccc2F)S[C@]1(CCCN)c1ccccc1 | 2.27% (inactive) | –
C=C1c2cccc(O)c2C(O)=C2C(=O)[C@@]3(O)C(O)=C(C(N)=O)C(=O)[C@@H](N(C)C)[C@@H]3[C@@H](O)[C@H]12 | -17.5% (inactive) | –
COc1nccc(-c2c(-c3ccc(F)cc3)ncn2C2CCNCC2)n1 | – | inactive
CC1CNc2c(cccc2S(=O)(=O)N[C@@H](CCCN=C(N)N)C(=O)N2CC[C@@H](C)C[C@@H]2C(=O)O)C1 (stereo partly drawn) | -3.18% (inactive) | –
CN(C)CCCNC(=O)c1ccc(-c2cc(O)c3ncccc3c2)cc1 | – | inactive
COc1ccc(-c2nc3ccc(C4=NNC(=O)CC4C)cc3[nH]2)cc1 (stereo not drawn) | – | inactive
Cc1cc(-c2ncc(CC(=O)Nc3ccc(-c4cnccn4)cn3)cc2C)ccn1 | – | inactive
O[C@@H](COc1cccc2ncccc12)CN1CCN(C2c3ccccc3[C@@H]3[C@H](c4ccccc42)C3(F)F)CC1 (stereo partly drawn) | – | inactive
C[C@H]1O[C@@H](n2cc(F)c(=O)[nH]c2=O)[C@H](O)[C@H]1O | 1.66% (inactive) | –
CC(C)CN(C[C@H](O)[C@H](Cc1ccccc1)NC(=O)O[C@H]1CCOC1)S(=O)(=O)c1ccc(N)cc1 | -4.22% (inactive) | –
CCCC1OC2C[C@@H]3[C@H]4CCC5=CC(=O)C=C[C@]5(C)[C@H]4C(O)C[C@]3(C)[C@]2(C(=O)CO)O1 (stereo partly drawn) | -3.03% (inactive) | –
COc1cc2ncnc(Nc3cc(Br)c(O)c(Br)c3)c2cc1OC | – | inactive
CC(C)(OCc1nn(Cc2ccccc2)c2ccccc12)C(=O)O | – | inactive
CC1C(=O)OC2C(O)C34C5CC(C(C)(C)C)C36C(OC(=O)C6O)OC4(C(=O)O5)C12O (stereo not drawn) | -7.86% (inactive) | –
C[C@@H]1O[C@@H](O[C@H]2CC[C@@]3(C)[C@H](CC[C@@H]4[C@H]3C[C@@H](O)[C@]3(C)[C@@H](C5=CC(=O)OC5)CC[C@]43O)C2)C[C@H](O)[C@@H]1O[C@H]1C[C@H](O)[C@H](O[C@H]2C[C@H](O)[C@@H](O)[C@@H](C)O2)[C@H](C)O1 (stereo in doubt) | -3.2% [at 114 µM] (inactive) | –
C[C@@H]1C[C@H]2[C@@H]3CCC4=CC(=O)C=C[C@]4(C)[C@@]3(F)[C@@H](O)C[C@]2(C)[C@@]1(O)C(=O)CO | 3.6% [at 114 µM] (inactive) | –
O=C(Nc1cccc2c(=O)cc(-c3nn[nH]n3)oc12)c1ccc(OCCCCc2ccccc2)cc1 | 0.251% (inactive) | –
COc1ccnc(CS(=O)c2nc3ccc(OC(F)F)cc3[nH]2)c1OC (stereo not drawn) | – | inactive
Cc1cccc(Nc2nc(N[C@@H]3CCCC[C@H]3N)ncc2C(N)=O)c1 | -2.14% (inactive) | –
Cc1cnc(-c2cc(N3CCN(C(=O)CCS(C)(=O)=O)CC3)ncc2Cl)c(C)c1 | – | inactive
C=CCc1cccc(C=NNC(=O)CN2CCN(Cc3ccccc3)CC2)c1O | -7.8% (inactive) | –
CCCCC[C@H](O)C=C[C@H]1[C@H](O)CC(=O)[C@H]1CC=CCCCC(=O)O | -11.8% [at 114 µM] (inactive) | –
Oc1ccc(C=Cc2cc(O)cc(O)c2)cc1 | -14% (inactive) | –
FC(F)(F)c1ccc(C=Cc2nc(COc3ccc(CCCCn4ccnn4)cc3)co2)cc1 | 0.974% (inactive) | –
O=C(CCCN1CCN(c2ccc(F)cc2)CC1)NC1c2ccccc2CSc2ccccc21 (stereo not drawn) | -2.4% [at 114 µM] (inactive) | –
COc1ccc(CCN(C)CCCOc2ccc(S(=O)(=O)c3[nH]c4ccccc4c3C(C)C)cc2)cc1OC | -4.05% (inactive) | –
CCCCN(CCCC)CC(O)c1cc(Cl)cc2c1-c1ccc(Cl)cc1C2=Cc1ccc(Cl)cc1 (stereo not drawn) | -1.26% (inactive) | –
Cc1ccccc1C(C(=O)NC1CCCCC1)N(C(=O)CNc1ccc(C#N)cc1)c1cccc(F)c1 (stereo not drawn) | – | inactive
Fc1ccc(CNc2ncnc3ccc(F)cc23)cc1 | – | inactive
CCC[C@@H](NC(=O)[C@@H]1[C@H]2CCC[C@@H]2CN1C(=O)[C@@H](NC(=O)[C@@H](NC(=O)c1cnccn1)C1CCCCC1)C(C)(C)C)C(=O)C(=O)NC1CC1 | 1.24% (inactive) | –
